# Bioassay records deposited in PubChem BioAssay by Broad Institute.
# NSD2 inh: blocks human histone methyltransferase NSD2 | O96028 | NSD2 peptide methylation, AlphaScreen, 120 min | inhibition, % at 12.5 µM | 310,000 tested, 0.54% active; in the data active = inhibition above about 50%
# ALR inh: inhibitors of human sulfhydryl oxidase ALR | P55789 | purified ALR, DTT oxidation, H2O2 HRP-luminol luminescence | inhibition, % (test concentration not listed) | 290,000 tested, 3.8% active;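 active = mean replicate inhibition above about 79%, with every replicate also reaching it, limit read from the data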
# Target sequence (P55789 whole entry, looked up): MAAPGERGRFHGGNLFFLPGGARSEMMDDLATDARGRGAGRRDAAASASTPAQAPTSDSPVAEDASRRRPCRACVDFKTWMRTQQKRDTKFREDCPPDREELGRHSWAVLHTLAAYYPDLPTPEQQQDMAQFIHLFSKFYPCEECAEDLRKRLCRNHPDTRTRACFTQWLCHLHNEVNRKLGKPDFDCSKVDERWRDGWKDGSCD
# CASP6 VEID inh: inhibitors of human caspase-6 | P55212 | purified caspase-6, Z-VEID-R110 cleavage fluorescence | inhibition, % at 12.5 µM | 350,000 tested, 0.53% active;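 active = mean inhibition across replicates at least about 35%, with every replicate also reaching that limit, limit read from the data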;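 note: 0% = median of neutral control wells and 100% = no fluorescence left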
# Target sequence (P55212 24-179 limits assumed): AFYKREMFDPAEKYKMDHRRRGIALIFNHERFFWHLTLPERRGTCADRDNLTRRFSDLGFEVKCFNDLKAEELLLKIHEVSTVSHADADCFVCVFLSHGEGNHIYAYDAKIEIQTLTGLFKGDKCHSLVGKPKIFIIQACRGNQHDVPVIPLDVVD
# Target sequence (P55212 194-293 limits assumed): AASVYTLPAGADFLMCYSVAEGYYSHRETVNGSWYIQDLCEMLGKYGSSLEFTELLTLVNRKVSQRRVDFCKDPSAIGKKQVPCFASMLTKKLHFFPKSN
# Glyco luc inh: blocks N-linked glycosylation in D54 reporter cells | reporter increase, % at 12.5 µM | D54 ERlucT glycosylation luciferase reporter, 24 h; percent of 100 nM tunicamycin response | 360,000 tested, 0.23% active;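 active = mean luciferase reporter signal, scaled so untreated is 0 and the glycosylation-blocking control 100, at or above a set limit in every replicate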;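 note: luciferase carries N-glycosylation sites so blocking glycosylation raises the light; 0% = median of neutral control wells and 100% = median of 100 nM tunicamycin wells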
# CDK5 p35 inh: CDK5/p35 (human) kinase inhibition; Q00535+Q15078; Recombinant CDK5/p35, ADP-Glo luminescence, 60 min; inhibition, % at 10 µM; 330,000 tested, 0.01% active;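 active = highest replicate inhibition of at least 50% and at least 75% of replicates reaching 50%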;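 note: plate controls were DMSO neutral control for no effect and GW8510 at 10 µM for full effect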
# SUMO Mot1 rescue: blocks SUMOylation pathway, rescuing yeast Mot1-301 growth | S. cerevisiae Mot1-301 growth rescue, ATP luminescence, 38.5C; percent above DMSO median, 100 means doubled | growth rescue, % at 18.8 µM | 320,000 tested, 1% active;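 active = every valid replicate shows activation above 250% relative to neutral control wells; inactive = the rest, any valid replicate at or below 250%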;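 note: OY570 slx delta 5 strain wells were the positive control but not used for scaling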
# The depositor's hits bear a star; i = inactive; ? = inconclusive; · = not tested or not shown. Most compounds without a hit are left out; they make up all but 3.9% or so of the library.
SMILES,NSD2 inh,ALR inh,CASP6 VEID inh,Glyco luc inh,CDK5 p35 inh,SUMO Mot1 rescue
CN(C)CCCNc1cc(C(C)(C)C)nc2c(-c3ccccc3)cnn12,0,99*,4,-6,-2,267*
COc1ccc(CC(=O)Nc2ccccc2N2CCCC2)cc1OC,1,98*,-1,-1,1,15
CN1C(c2ccc(F)cc2)=CS/C1=C(/C#N)c1nnc(N2CCOCC2)n1-c1ccccc1,2,98*,2,0,-2,-4
COC1=C(Nc2ccc(OC)cc2)C(=O)C(OC)=C(Nc2ccc(OC)cc2)C1=O,1,·,3,2,1,·
O=C(CS(=O)c1ccc(C(F)(F)F)cc1[N+](=O)[O-])Oc1ccccc1 (centres undefined),1,99*,·,-13,-1,214
C/C=C/c1ccc([C@H]2[C@@H](CO)N(C(=O)CN(C)C)C23CN(C(=O)C2CC2)C3)cc1,·,·,2,·,·,·
Cc1ccc(C(=O)NC(=C(Cl)Cl)S(=O)(=O)c2ccccc2)cc1,6,67,19,?,-3,-11
C=COC(=O)CSc1snc(SCC(=O)OC)c1C#N,-2,99*,·,-1,-1,30
CCC(CC)C(=O)Nc1nnc(SCC(=O)NC(C)(C)C)s1,-2,1,-3,2,-1,924*
CN(C)CCCNC(=O)C[C@@H]1CC[C@H]2[C@@H](COC[C@H](O)CN2CC2CCCCC2)O1,·,·,-2,·,·,·
O=C(Nc1ccccc1)OCCN1CCN(Cc2ccccc2)CCC1=O,·,-11,0,0,1,2
C[C@H](CO)N1C[C@H](C)[C@H](CN(C)S(=O)(=O)c2cccs2)Oc2c(NC(=O)c3nc4ccccc4s3)cccc2C1=O,·,·,4,·,·,·
CCOc1cc(/C=C(\C#N)c2[nH]nc(N)c2C#N)ccc1O,0,99*,·,-6,1,-1
CCc1ccc(/C=N/NC(=O)c2cc(-c3ccncc3)nc3ccccc23)s1,-1,-2,·,30*,1,259
C[C@@H]1O[C@@H](O[C@H]2[C@H](O)[C@@H](O)[C@H](Oc3c(-c4ccc(O)c(O)c4)oc4cc(O)cc(O)c4c3=O)O[C@@H]2CO)[C@H](O)[C@H](O)[C@H]1O,·,96*,·,3,3,4
Cc1ccc(Oc2ccc(C(=O)NC3CCSC3=O)cn2)cc1 (centres undefined),-1,99*,·,0,-1,18
COc1ccccc1N1CCN(CCN(C(=O)C2CCCCC2)c2ccccn2)CC1,·,97*,10,0,2,13
COC(=O)c1ccc(CSc2nc3ccc(Cl)cc3[nH]2)o1,0,97*,·,1,1,2
CC(CNC(=O)CCc1ccccc1)NC(=O)CCc1ccccc1 (centres undefined),-1,-14,-3,0,·,-20
COc1ccc(-c2n[nH]c(=S)n2-c2ccc3c(c2)OCCO3)cc1OC,5,-3,-4,4,-2,·
Cc1nc(C#N)c(N/N=C/c2cccc(Cl)c2)o1,·,97*,-1,-1,-1,i
Cn1c(CSCc2ccc(F)cc2)n[nH]c1=S,-1,7,-1,1,-1,164
O=C(C[C@@H]1C=C[C@@H](NC(=O)C2CC2)[C@H](CO)O1)NC1CCC1,·,·,1,·,·,·
ONC(=Nc1ccc(Cl)cc1)c1ccc(Cl)cc1,0,78*,·,-3,2,14
CO[C@@H]1CN(C)C(=O)c2ccc(NC(=O)C3CC3)cc2OC[C@H](C)N(C(=O)c2cnccn2)C[C@@H]1C,·,·,0,·,·,·
SMILES,NSD2 inh,ALR inh,CASP6 VEID inh,Glyco luc inh,CDK5 p35 inh,SUMO Mot1 rescue
CCOC(=O)c1ccc(N2C(=O)CC(SCC(=O)Nc3ccc(S(N)(=O)=O)cc3)C2=O)cc1 (centres undefined),-3,99*,2,0,0,-22
CC(C)(C)c1cc(-c2n[nH]c(=S)n2-c2ccc(Cl)cc2)n[nH]1,1,93*,-2,3,2,-15
O=C(NC(=S)NC1CCS(=O)(=O)C1)c1ccccc1 (centres undefined),1,15,1,6,2,-15
COc1ccc(-c2nc(CSCC(=O)NCc3ccc4c(c3)OCO4)c(C)o2)cc1OC,·,99*,-2,2,1,6
COc1ccc(S(=O)(=O)N(C)C[C@@H]2Oc3c(NS(C)(=O)=O)cccc3C(=O)N([C@@H](C)CO)C[C@@H]2C)cc1,·,·,-2,·,·,·
COc1ccccc1CNC(=O)CSc1ccc(-c2cccs2)nn1,3,·,0,-1,0,14
O=C([C@H]1[C@H](CO)[C@H]2Cn3c(ccc(-c4ccncc4)c3=O)[C@H]2N1CCC(F)(F)F)N1CCOCC1,·,·,-3,·,·,·
COc1ccc(S(=O)(=O)NCC(=O)Nc2ccc(F)cc2)cc1,-2,1,1,-2,1,2
CCC[C@@H](CN1CCC[C@H]1CN1C(N)=NC[C@H]1CC(C)C)N1C[C@@H](Cc2ccccc2)N(CCc2ccc(Cl)c(Cl)c2)C1=N,·,-8,36*,4,7,-4
CC(Nc1nc(-c2cccnc2)nc2ccccc12)c1ccccc1 (centres undefined),-1,·,2,38*,·,·
COc1c(O)ccc(/C=C(\C#N)c2nc3ccccc3[nH]2)c1[N+](=O)[O-],25,87*,13,2,·,-1
C[C@@H]1CN([C@@H](C)CO)S(=O)(=O)c2ccc(-c3cccc(F)c3)cc2O[C@H]1CN(C)C(=O)c1cccc(F)c1,·,·,0,·,·,·
O=C(CCl)N1CCN(S(=O)(=O)c2ccc3ccccc3c2)CC1,·,-5,74*,12,1,-9
CCOC(=O)c1c(C)oc2c1C(=O)c1ccccc1C2=O,6,-28,8,-20,0,-2
CCC(=O)Nc1ccc2c(c1)C(=O)N(C)[C@H]1CC[C@@H](CC(=O)NCc3ccccc3)O[C@H]1CO2,·,·,0,·,·,·
CN(C)C(=O)C[C@H]1CC[C@H](NS(=O)(=O)c2ccccc2)[C@@H](CO)O1,·,·,-3,·,·,·
CC=Cc1ccc2n(c1=O)C[C@@H]1[C@@H](CO)[C@H](C(=O)N3CCc4ccccc4C3)[C@H]2N1Cc1ccncc1 (mixture of isomers),·,·,1,·,·,·
CCCCNC(=O)CC1N=C2c3ccccc3N=C(SCC(=O)Nc3ccccc3C)N2C1=O (centres undefined),-4,94*,·,-2,1,41
Cc1ccc(C(=O)/C=C/c2ccco2)c(O)c1,5,98*,·,13,-1,·
Cc1cnc(C(=O)Nc2ccc(N3CCCCC3)cc2)cn1,2,-15,-3,-7,4,9
O=C(C[C@H]1CC[C@H]2[C@@H](COC[C@H](O)CN2Cc2cccc(F)c2)O1)NCCc1ccncc1,·,·,-1,·,·,·
CN1C(=O)c2cc(NC(=O)c3cnccn3)ccc2OC[C@H]2O[C@H](CC(=O)O)CC[C@H]21,·,·,-3,·,·,·
COc1cccc(OCC(O)CN2CCN(CCN3C(=O)c4cccc5cccc(c45)C3=O)CC2)c1 (centres undefined),7,·,7,34*,-1,4
COc1ccc(-c2csc(N(CCCN(C)C)C(=O)c3ccc(F)cc3)n2)cc1,16,87*,-26,-3,2,-13
CC(=O)NC1C(=O)N=C(SCC(=O)Nc2cccc(Cl)c2)NC1=O (centres undefined),-1,99*,2,3,-1,-13
